“And” between values parts separate entries of the source, which are not always exact repeats. Identical values can stand only once. Some structures have more than one record in an assay (separate samples or runs), and their calls can disagree. The source made the active and inactive calls. Rule for the calls: active = hit-call score of the fitted dose curve at least 0.9, where 1 is the maximum; inactive = score below 0.9.
Assay: ATG_NRF2_ARE_CIS: Attagene CIS-FACTORIAL HepG2 Assay for human Nuclear Factor Erythroid 2 Related Factor 2 (NFR2) response to Antioxidant Response Elements (ARE) (AID 2282992)
Settings: HepG2 Attagene ARE/NRF2 reporter, transcription factor activity; actives raise or lower the signal
Protocol: ATG_CIS is a cell-based, multiplexed-readout assay that uses HepG2, a human liver cell line, with measurements taken at 24 hours after chemical dosing in a 24-well plate.ATG_NRF2_ARE_CIS is one of 52 assay component(s) measured or calculated from the ATG_CIS assay. It is designed to make measurements of mRNA induction, a form of inducible reporter, as detected with fluorescence intensity signals by Reverse transcription polymerase chain reaction (RT-PCR) and Capillary electrophoresis technology.Data from the assay component ATG_NRF2_ARE_CIS was analyzed into 1 assay endpoint. This assay endpoint, ATG_NRF2_ARE_CIS, was analyzed with bidirectional fitting relative to DMSO as the negative control and baseline of activity. Using a type of inducible reporter, measures of mRNA for gain or loss-of-signal activity can be used to understand the reporter gene at the transcription factor-level as they relate to the gene NFE2L2. Furthermore, this assay endpoint can be referred to as a primary readout, because this assay has produced multiple assay endpoints where this one serves a reporter gene function. To generalize the intended target to other relatable targets, this assay endpoint is annotated to the dna binding intended target family, where the subfamily is basic leucine zipper.
Human liver HepG2 cells are transiently transfected with multiple reporter transcription units (MRTUs) in 6-well plates using FuGene 6 reagent (Roche; 3 ml FuGene/1 mg DNA). The MRTU constructs are regulated by a cis-regulating element (promoter). […] A major difference between the CIS and TRANS system is that in CIS activities of endogenous TFs are measured, whereas the TRANS assay evaluates changes in activities of exogenous, chimeric NR-Gal4 proteins. […] At the end of 24 hour incubation, total RNA was isolated using TriZol reagent (Invitrogen). The isolated RNA is then reverse-transcribed using oligo(dT) primer and Mo-MLV reverse transcriptase (Invitrogen) with DNAse I (Ambion) treatment for 30 min. The one-tenth of the produced cDNA was amplified by PCR using Taq DNA polymerase (Invitrogen) and two reporter sequence-specific primers. The PCR products were fluorescently labeled by primer extension with 6-arboxyfluorescein (6-FAM) 5'-labeled reporter sequence-specific primer (2 min at 95 C, 20 s at 68 C and 10 min at 72 C) and these products were digested with 5U of HpaI (New England Biolabs) for 2h at 37 C. The fragments were purified using Qiaquick PCR columns (Qiagen), analyzed on an ABI 3130xL genetic analyzer (Applied Biosystems) with peak positions identified by using a set of X-rhodamine (ROX)-labeled MapMarker1000 molecular weight standards (BioVentures). The raw capillary electrophoresis data was processed using Attagraph software (Attagene).

| Compound | AC50 | outcome |
| --- | --- | --- |
| Oc1ccc(-c2ccccc2)cc1 | 100 µM (active) |  |
| c1cc[c]([Hg][c]2ccccc2)cc1 |  | inactive |
| O=C(O)C(F)(F)C(F)(F)C(F)(F)C(F)(F)C(F)(F)C(F)(F)C(F)(F)C(F)(F)C(F)(F)C(F)(F)F | 7.52 µM (active) | inactive |
| CCSC(C)CC1CC(=O)C(C(CC)=NOC/C=C/Cl)=C(O)C1 (stereo not given) |  | inactive |
| CN(C)P(=O)(N(C)C)N(C)C |  | inactive |
| O=P(O)(O)CN(CP(=O)(O)O)CP(=O)(O)O |  | inactive |
| CCC1(c2ccc(N)cc2)CCC(=O)NC1=O (stereo not given) |  | inactive |
| OCc1ccco1 | 49.6 µM (active) |  |
| CC(=O)C(Cl)C(=O)N(C)C (stereo not given) | 25.9 µM (active) |  |
| Nc1cccc2ccccc12 | 77.9 µM (active) |  |
| Fc1ccc(C2(Cn3cncn3)OC2c2ccccc2Cl)cc1 (stereo not given) | 44.7 µM (active) |  |
| ClC1(Cl)C2(Cl)C3(Cl)C4(Cl)C(Cl)(Cl)C5(Cl)C3(Cl)C1(Cl)C5(Cl)C24Cl (stereo not given) |  | inactive |
| CC(=[OH+])/C=C(/C)[O-].CC(=[OH+])/C=C(/C)[O-].CC(=[OH+])/C=C(/C)[O-].[Fe] | 16.9 µM (active) |  |
| N#Cc1ccccn1 |  | inactive |
| COP(=S)(OC)Oc1cc(Cl)c(Cl)cc1Cl | 34.1 µM (active) |  |
| O=[N+]([O-])c1c(Cl)c(Cl)cc(Cl)c1Cl | 57.3 µM (active) |  |
| COP(=S)(OC)Oc1ccc(S(=O)(=O)N(C)C)cc1 | 35.2 µM (active) |  |
| CCNc1nc(NC(C)(C)C)nc(SC)n1 |  | inactive |
| O=S(=O)(c1ccc(Cl)cc1)c1ccc(Cl)cc1 | 10 µM (active) |  |

| Compound | AC50 | outcome |
| --- | --- | --- |
| O=Cc1cccc(Oc2ccccc2)c1 |  | inactive |
| O=C1CCCN1 |  | inactive |
| NC(=O)O |  | inactive |
| Cc1ccccc1C(=O)Nc1cccc(OC(C)C)c1 | 57.3 µM (active) |  |
| COc1ccc(OC)c(C=O)c1 |  | inactive |
| CCCCOCCOC(C)=O |  | inactive |
| CN(C)N=O |  | inactive |
| C[C@]12CC[C@H](O)CC1=CC[C@@H]1[C@@H]2CC[C@]2(C)C(=O)CC[C@@H]12 |  | inactive |
| C[C@@H](Oc1ccc(Cl)cc1Cl)C(=O)O |  | inactive |
| ClCc1cccnc1 | 27.9 µM (active) |  |
| CNC |  | inactive |
| CCOP(OCC)OCC |  | inactive |
| C[C@H]1O[C@@H](O[C@H]2[C@@H](O)C[C@H](O[C@H]3[C@@H](O)C[C@H](O[C@H]4CC[C@@]5(C)[C@H](CC[C@@H]6[C@@H]5CC[C@]5(C)[C@@H](C7=CC(=O)OC7)CC[C@]65O)C4)O[C@@H]3C)O[C@@H]2C)C[C@H](O)[C@@H]1O |  | inactive |
| C=CC(=O)N(C)C |  | inactive |
| COP(=O)(OC)O/C(=C\Cl)c1cc(Cl)c(Cl)cc1Cl | 25.8 µM (active) |  |
| CCOP(=S)(OCC)SCCS(=O)(=O)CC | 19 µM (active) |  |
| O=C(OC1CCCCC1)c1ccccc1C(=O)OC1CCCCC1 | 18.4 µM (active) |  |
| O=C(O)C(F)(F)C(F)(F)C(F)(F)C(F)(F)C(F)(F)C(F)(F)F | 212 µM (active) and 219 µM (active) | inactive |
| C[C@H]1CCCC(=O)CCC/C=C/c2cc(O)cc(O)c2C(=O)O1 |  | inactive |
